Consider 9 compounds from PubChem BioAssay (NCATS).

Several values for one entry are separate records, joined by “and”; a condition that tells them apart may be missing. Identical values can stand only once. Records with an inconclusive call do not appear. Activity calls are given as the source filed them. Unless noted, the call rests on the fitted dose curve; in most records, active means well fitted curve in the direction sought with a large enough effect; inconclusive means small, poorly fitted or top-dose-only effect, or another doubt; inactive means no such curve, though single readings can be large; an effect the other way counts as inactive or inconclusive.

Test [1] is described as follows: qHTS to identify inhibitors of the type 1 interferon - major histocompatibility complex class I in skeletal muscle: primary screen against the NCATS Mechanism Interrogation Plate v5.0 (MIPE) Libary (AID 1347411). Further: nearly all actives have a fitted effect of over 65% in size. Further: potency means the concentration at half of the fitted maximal effect.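 On activity change, negative = inhibition: plate controls were vehicle for no effect and reference inhibitor for full effect.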 The gist of the method: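 HLA-B HiBit myoblasts, dexamethasone-free medium + 4 ng/ml IFN-b, 24 h compound, 11-pt 1:3 from 46 uM final. Readout: Nano-Glo HiBiT lytic luminescence after 10 min lysis, RT.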
Background: In qHTS, concentration-response curves come from the screen itself.

Test [2] addresses Calcium and integrin-binding protein 1 (Homo sapiens) (UniProt Q99828). Put plainly: Primary qHTS for Identification of Calcium Integrin Binding Protein 1 (CIB1) Competitor (AID 1508620).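 Further: GST tagged CIB1 binding a fluorescein labelled alphaIIb integrin peptide tracer; top concentration of the series differs between compounds; on the % scale 0 is the no-effect control and ±100 the full control effect.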 The gist of the method:
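Fluorescence polarization competition: GST-tagged CIB1 (1 uM final) preincubated with compound 15 min at room temperature, then FITC-labelled alphaIIb peptide (100 nM final) added. After 15 min at room temperature, polarization read at Ex 480/Em 540.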

The nature of test [3]: Primary qHTS for small molecule stabilizers of the endoplasmic reticulum resident proteome: Secreted ER Calcium Modulated Protein (SERCaMP) assay (AID 1508630). Further: on the % scale 0 is the no-effect control and ±100 the full control effect. The gist of the method: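 The SH-SY5Y reporter protocol was run at 3 concentrations up to 38.3 uM (primary) or 11 concentrations (follow-up): 16 h compound, 100 nM thapsigargin for 4 h, then extracellular luciferase luminescence.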

Test [4] addresses Cytochrome P450 2D6 (Homo sapiens) (UniProt P10635). Kind of test: Cytochrome P450 family 2 subfamily D member 6 (CYP2D6) small molecule antagonists: luciferase biochemical (cell-free) qHTS assay (AID 1645840; active means well fitted curve in the direction sought with a large enough effect in the repeat runs; an effect the other way counts as inactive or inconclusive; further: nearly all actives have a fitted effect of over 55% in size; further: potency means the concentration at half of the fitted maximal effect; on activity change, negative = inhibition: on the % scale 0 is the no-effect control and ±100 the full control effect). The gist of the method: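 P450-Glo CYP2D6 system: proluciferin substrate converted by enzyme to luciferin, read by luminescence proportional to activity. Enzyme-substrate mix with compound 10 min at room temperature, then NADPH regeneration 1 h before detection reagent.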

Test [5] has as its target Cytochrome P450 2C9 (Homo sapiens) (UniProt P11712). Put plainly: Cytochrome P450 family 2 subfamily C member 9 (CYP2C9) small molecule antagonists: luciferase biochemical (cell-free) qHTS assay (AID 1645842; active means well fitted curve in the direction sought with a large enough effect in the repeat runs; an effect the other way counts as inactive or inconclusive; further: nearly all actives have a fitted effect of over 55% in size; further: potency means the concentration at half of the fitted maximal effect; on activity change, negative = inhibition: on the % scale 0 is the no-effect control and ±100 the full control effect). The gist of the method: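 P450-Glo CYP2C9 system: proluciferin substrate with enzyme in mix containing 0.4% BSA, 10 min at room temperature, then NADPH regeneration solution added and incubated 1 h at 37C. Detection reagent stopped reaction; luminescence read after 20 min as RLU.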

The nature of test [6]: Primary qHTS for inhibitors of nuclear receptor binding SET domain protein 2 (NSD2) in an isogenic RCH-ACV NSD2 p.E1099K mutant (9B) (AID 1645876). Further: nearly all actives have a fitted effect of over 70% in size. Further: potency means the concentration at half of the fitted maximal effect.
A short description of test [7]: Primary qHTS for inhibitors of nuclear receptor binding SET domain protein 2 (NSD2) in an RCH-ACV wild type WT cells (2C) (AID 1645877). Further: nearly all actives have a fitted effect of over 70% in size. Further: potency means the concentration at half of the fitted maximal effect.
The target in test [8] is Protein phosphatase 1D (Homo sapiens) (UniProt O15297). Kind of test: RapidFire Mass Spectrometry qHTS Assay for Modulators of WT P53-Induced Phosphatase 1 (WIP1) (AID 1347424).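 Further: plate controls were DMSO wells for no effect and GSK830371 inhibitor control at 10 µM for full effect.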 The gist of the method:
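RapidFire MS readout of dephosphorylated VEPPL-S-QETFS product, with 1 uM isotope-labelled peptide standard. Reaction: 10 nM WIP1, 2 uM phosphopeptide substrate, 5 min, room temperature, after 1 h compound preincubation; stopped with 0.5% formic acid.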

For test [9] the target is unchanged. Kind of test: Rhodamine-PBP qHTS Assay for Modulators of WT P53-Induced Phosphatase 1 (WIP1) (AID 1347425). Further: % of control where 0% means no effect. The gist of the method: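 The read-out is the change in Rhodamine-PBP fluorescence (f1 - f0, ex 525/em 598 nm) as Pi is released, read each minute for 11 min. Final reaction: 5 nM WIP1, 10 uM phosphopeptide VEPPL-pS-QETFS, 10 uM Rh-PBP, 50 mM Tris-HCl pH 7.5, 30 mM MgCl2. Compound was preincubated with enzyme for 1 hour at room temperature.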

Test [10] is described as follows: Primary qHTS for inhibitors of La Crosse Virus (LACV) - induced cell death in SH-SY5Y cells (AID 1508616).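 Further: top concentration of the series differs between compounds; 0% = infected DMSO wells and 100% = uninfected DMSO wells; higher means more rescue of cells from virus-induced death.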 The procedure, abridged:
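Cytopathicity rescue screen: compounds pinned onto SH-SY5Y cells, which are then infected with LACV (MOI 0.01) and held 6 days at 37C. Percent activity is scaled between infected DMSO control and uninfected DMSO control.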

Test [11] can be described thus: A High-Content qHTS Against Drug Library for the Identification of Small Molecules that Inhibit DYT1 Early Onset Primary Dystonia-Associated Cell Pathology (AID 1645839; calls by dose curve). The gist of the method:
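Cells were seeded and left for 24 h, then dosed with compound alongside tetracycline induction of mutant EGFP-TorsinA. They were incubated for 48 h, fixed in 4% paraformaldehyde, permeabilized and imaged for mislocalization (%pathology) and cell count.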

Test [12] deals with Cytochrome P450 3A4 (Homo sapiens) (UniProt P08684). Kind of test: Cytochrome P450 family 3 subfamily A member 4 (CYP3A4) small molecule antagonists: luciferase qHTS assay (AID 1645841; active means well fitted curve in the direction sought with a large enough effect in the repeat runs; an effect the other way counts as inactive or inconclusive; further: nearly all actives have a fitted effect of over 45% in size). The procedure, abridged: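 P450-Glo CYP3A4 enzyme with proluciferin substrate preincubated 10 min with compound at room temperature, then NADPH regeneration 1 h. Luciferin detection reagent added for 20 min; luminescence recorded. Ketoconazole positive control.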
Cytochrome P450 3A4 (Homo sapiens), sequence (P08684 whole entry, looked up): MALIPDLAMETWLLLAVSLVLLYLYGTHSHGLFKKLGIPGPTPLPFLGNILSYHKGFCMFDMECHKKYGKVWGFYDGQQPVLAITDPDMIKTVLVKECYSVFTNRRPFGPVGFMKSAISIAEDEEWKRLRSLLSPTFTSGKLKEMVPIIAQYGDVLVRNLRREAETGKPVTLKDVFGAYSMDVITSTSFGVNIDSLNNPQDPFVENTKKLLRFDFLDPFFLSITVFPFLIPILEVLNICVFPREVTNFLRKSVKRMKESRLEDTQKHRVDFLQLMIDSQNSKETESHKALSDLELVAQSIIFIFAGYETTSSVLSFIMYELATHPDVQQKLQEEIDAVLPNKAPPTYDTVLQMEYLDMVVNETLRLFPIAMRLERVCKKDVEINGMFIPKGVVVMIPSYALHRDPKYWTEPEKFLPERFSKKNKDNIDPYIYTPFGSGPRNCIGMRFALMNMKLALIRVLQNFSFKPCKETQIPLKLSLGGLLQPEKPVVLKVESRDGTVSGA

The target in test [13] is Catechol O-methyltransferase (Homo sapiens) (UniProt P21964). Kind of test: Confirmatory Screen for Target Class Profiling of Small Molecule Inhibitors of Methyltransferases (AID 1745852). The following applies: MTase-Glo luminescence, SAH detection, recombinant enzyme; measured here: COMT max response; stronger effect = lower value.
Catechol O-methyltransferase (Homo sapiens), sequence (P21964 whole entry, looked up): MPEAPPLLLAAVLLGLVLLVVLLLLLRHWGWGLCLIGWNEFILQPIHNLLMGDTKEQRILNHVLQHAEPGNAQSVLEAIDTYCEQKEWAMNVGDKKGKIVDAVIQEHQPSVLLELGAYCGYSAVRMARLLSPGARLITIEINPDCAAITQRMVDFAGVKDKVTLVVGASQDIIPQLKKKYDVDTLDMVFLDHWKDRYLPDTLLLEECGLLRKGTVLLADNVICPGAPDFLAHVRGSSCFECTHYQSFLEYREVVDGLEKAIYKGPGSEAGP
The target of test [14] is Guanidinoacetate N-methyltransferase (Homo sapiens) (UniProt Q14353). The test is described as above. The following applies: activity change, negative = inhibition: at 57.3 µM (top of the series).
In test [15] the target is Nicotinamide N-methyltransferase (Homo sapiens) (UniProt P40261). The description is as above. Particulars: MTase-Glo luminescence, SAH detection, recombinant enzyme; measured here: NNMT max response; stronger effect = lower value.
Nicotinamide N-methyltransferase (Homo sapiens), sequence (P40261 whole entry, looked up): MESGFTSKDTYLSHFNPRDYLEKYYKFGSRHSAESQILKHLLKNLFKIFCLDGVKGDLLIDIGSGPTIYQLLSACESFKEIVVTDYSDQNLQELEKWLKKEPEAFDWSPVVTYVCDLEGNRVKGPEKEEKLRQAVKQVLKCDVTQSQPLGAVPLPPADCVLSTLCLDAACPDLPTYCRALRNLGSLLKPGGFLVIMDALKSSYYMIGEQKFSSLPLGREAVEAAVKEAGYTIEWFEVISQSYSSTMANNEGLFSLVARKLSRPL

Cytochrome P450 2D6 (Homo sapiens), sequence (P10635 whole entry, looked up): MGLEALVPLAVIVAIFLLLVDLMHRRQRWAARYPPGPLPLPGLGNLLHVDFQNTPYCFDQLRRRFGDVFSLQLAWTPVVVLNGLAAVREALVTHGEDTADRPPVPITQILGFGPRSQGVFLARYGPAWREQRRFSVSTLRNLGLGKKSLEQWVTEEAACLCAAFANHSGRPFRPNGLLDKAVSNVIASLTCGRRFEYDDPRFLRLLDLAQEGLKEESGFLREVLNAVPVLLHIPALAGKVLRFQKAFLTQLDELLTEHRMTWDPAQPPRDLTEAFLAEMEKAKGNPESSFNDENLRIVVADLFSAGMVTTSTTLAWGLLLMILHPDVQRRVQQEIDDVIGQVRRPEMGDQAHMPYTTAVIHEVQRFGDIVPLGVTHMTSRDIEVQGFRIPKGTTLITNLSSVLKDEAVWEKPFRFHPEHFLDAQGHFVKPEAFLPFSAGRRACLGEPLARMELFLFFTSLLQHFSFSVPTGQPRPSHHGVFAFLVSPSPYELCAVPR
Calcium and integrin-binding protein 1 (Homo sapiens), sequence (Q99828 whole entry, looked up): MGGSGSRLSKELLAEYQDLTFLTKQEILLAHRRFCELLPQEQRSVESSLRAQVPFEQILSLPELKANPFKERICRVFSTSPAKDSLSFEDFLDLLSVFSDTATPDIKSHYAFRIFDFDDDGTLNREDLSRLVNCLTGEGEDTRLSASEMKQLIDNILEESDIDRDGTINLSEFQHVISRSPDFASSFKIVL
Cytochrome P450 2C9 (Homo sapiens), sequence (P11712 whole entry, looked up): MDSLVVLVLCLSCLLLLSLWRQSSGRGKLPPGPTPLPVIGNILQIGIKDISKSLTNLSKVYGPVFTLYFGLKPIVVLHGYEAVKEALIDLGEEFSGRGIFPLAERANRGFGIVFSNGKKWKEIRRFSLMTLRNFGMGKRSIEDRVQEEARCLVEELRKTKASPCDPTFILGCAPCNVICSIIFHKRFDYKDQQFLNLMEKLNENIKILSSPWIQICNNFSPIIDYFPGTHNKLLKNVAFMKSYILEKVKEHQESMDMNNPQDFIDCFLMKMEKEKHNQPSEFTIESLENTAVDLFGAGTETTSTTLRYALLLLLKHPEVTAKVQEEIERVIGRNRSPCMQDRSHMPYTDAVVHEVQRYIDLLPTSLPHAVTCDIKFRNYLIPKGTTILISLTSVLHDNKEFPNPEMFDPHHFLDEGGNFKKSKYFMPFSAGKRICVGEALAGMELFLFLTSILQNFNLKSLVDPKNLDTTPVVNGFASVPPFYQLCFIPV
Protein phosphatase 1D (Homo sapiens), sequence (O15297 whole entry, looked up): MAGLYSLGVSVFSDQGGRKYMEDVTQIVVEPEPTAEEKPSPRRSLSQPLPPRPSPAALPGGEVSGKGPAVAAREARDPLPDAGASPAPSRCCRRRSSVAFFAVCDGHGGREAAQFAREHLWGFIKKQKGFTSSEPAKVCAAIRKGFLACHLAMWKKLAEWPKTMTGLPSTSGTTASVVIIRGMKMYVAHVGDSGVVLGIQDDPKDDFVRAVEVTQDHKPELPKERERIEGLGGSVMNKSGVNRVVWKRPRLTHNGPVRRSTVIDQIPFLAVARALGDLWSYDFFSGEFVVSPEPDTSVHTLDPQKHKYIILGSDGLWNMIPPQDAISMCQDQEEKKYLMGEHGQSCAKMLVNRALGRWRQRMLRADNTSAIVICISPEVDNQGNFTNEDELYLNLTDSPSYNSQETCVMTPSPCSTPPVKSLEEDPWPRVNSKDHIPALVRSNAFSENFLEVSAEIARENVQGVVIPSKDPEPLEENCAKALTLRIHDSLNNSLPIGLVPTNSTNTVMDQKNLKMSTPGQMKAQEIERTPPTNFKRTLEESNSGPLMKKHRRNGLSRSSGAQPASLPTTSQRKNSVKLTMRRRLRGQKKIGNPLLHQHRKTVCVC

For the compound `C#CCC(Cc1cnc2nc(N)nc(N)c2n1)c1ccc(C(=O)N[C@@H](CCC(=O)O)C(=O)O)cc1` (stereo partly specified), the Potency result in test [1], in test [2], in test [4] and in test [5] was “inactive” in each case. Moreover, the outcome in test [3] is “inactive”. Moreover, the Potency in test [6] was 4.7 nM (active); in [7], 5.3 nM (active).
Turning to `Nc1ccn(C2CO[C@H](CO)O2)c(=O)n1` (stereo partly specified), the Potency entry in test [1], in test [8], in test [4], in test [12] and in test [5] was “inactive” each time. Besides, the outcome in test [9], in [10] and in test [11] was “inactive” throughout.
On to `Cn1cc(CNCC2CCN(c3ncc(C(=O)NO)cn3)CC2)c2ccccc21`, for which the Potency was 0.117 µM (active) in [1], 3.38 µM (active) in [4], 742 nM (active) in test [6] and 742 nM (active) in [7]. Moreover, the Potency entry in test [2] and in test [5] was “inactive” in each case. The outcome in test [3] was “inactive”.
With `OCCNC1CCCc2c1[nH]c1ccc(-c3ccccc3)cc21` (stereo unspecified), the Potency in [1] is 20.8 µM (active); in [4] it was 15.1 µM (active); in test [5], 26.8 µM (active); in test [6] it was 11800 nM (active); in test [7], 11800 nM (active). Also, in test [2], the Potency result was “inactive”. Moreover, in test [3], the outcome is “inactive”.
Consider `O=C(Nc1ccc(Oc2ccnc3[nH]ccc23)c(F)c1)c1cccn(-c2ccc(F)cc2)c1=O`, for which the Potency entry in test [1], in [2] and in test [4] was “inactive” in each case. In addition, the outcome in [3] is “inactive”. Further, the Potency in test [5] was 1.9 µM (active); in test [6], 16600 nM (active).
Take `Cc1ncc(-c2ccnc(Nc3ccc(S(C)(=O)=O)cc3)n2)n1C(C)C`: the Potency in [1] was 1.17 µM (active); in [5] it was 3.79 µM (active); in test [6], 1.45 µM (active) and 742 nM (active); in test [7], 916 nM (active) and 525 nM (active). Also, the Potency result in test [2] and in test [4] was “inactive” each time. Besides, in test [3], the outcome is “inactive”.
For the compound `COc1cc(C(C)C)c(Oc2cnc(NC(CO)CO)nc2N)cc1I`, the Potency entry in [1], in test [2], in [6] and in test [7] was “inactive” throughout. Also, in test [3], the outcome was “inactive”. Also, the Potency in test [4] was 19 µM (active); in test [5], 12 µM (active).
`Cc1cnc(Nc2ccc(CN3CCOCC3)cc2)nc1Nc1cccc(S(=O)(=O)NC(C)(C)C)c1`: the Potency in test [1] was 2.94 µM (active); in [4], 9.52 µM (active); in test [5] it was 1.34 µM (active); in test [6], 1.18 µM (active) and 578 nM (active); in [7] it was 1.05 µM (active) and 515 nM (active). In addition, the Potency entry in [2] is “inactive”. In addition, the outcome in [3] is “inactive”. Also, the activity was -0.0774% in test [13] and -43.5% in test [15]. The activity change, negative = inhibition in test [14] is 0.454%.
For `NC(=O)c1cccc(-c2cccc(OC(=O)NC3CCCCC3)c2)c1`, the Potency entry in [1], in test [2], in [4], in [5], in test [6] and in test [7] was “inactive” each time. Besides, in test [3], the outcome is “inactive”.
